# Most compounds without a hit are left out; they make up all but 11% or so of the library.
# HCV inhibitor – HCV inhibition | Huh7.5.1 HCVcc-Cre infection, luciferase reporter, 44 h | 340,000 tested, 3.4% active | Potency, µM (top dose mostly 41.8 µM), without a hit: at the top dose activity change, negative = inhibition, actives largely listed as inhibitors
#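 Antiviral activity was scored by luciferase reporter output from cells infected with HCVcc-Cre (~0.5 moi) in presence of compound, 44 h infection period, cells seeded 1,000/well 4 h prior.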
# AMA1-RON2 inh – AMA1-RON2 (P. falciparum) interaction inhibition; AlphaScreen AMA1-biotinylated RON2 peptide binding; Potency, µM (top dose mostly 58.2 µM), for the others: at the highest dose activity change, negative = inhibition, actives largely listed as inhibitors; 360,000 tested, 0.2% active;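 note: 0% = vehicle wells and -100% = peptide control; nearly all actives have a fitted effect of over 45% in size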
#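 AMA1 (3D7) with his tag at 25 nM final met compounds first, then biotinylated RON2 peptide at 25 nM; detection used donor plus acceptor beads, 10 µg/mL apiece, read by AlphaScreen after 30 min at room temperature.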
# Pf growth 48h – P. falciparum growth inhibition at 48 hours (one generation); P. falciparum luciferase growth in erythrocytes, 48 h; Potency, µM (highest dose often 28.7 µM), for inactives: at the highest dose activity change, negative = inhibition, actives largely listed as inhibitors; 310,000 tested, 5.9% active; AID 504832
#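 Read-out is firefly luciferase luminescence from an integrated reporter in P. falciparum, so falling signal marks reduced parasite growth. Infected erythrocytes were at 2% hematocrit and 0.1% parasitemia (final) in Albumax-supplemented RPMI 1640.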
# AmpC inh no detg – AmpC beta-lactamase inhibition without detergent; AmpC nitrocefin hydrolysis, absorbance 480 nm, 0.0001% Triton; 330,000 tested, 0.52% active; Potency, µM (series often up to 57.1 µM), without a hit: at the highest dose activity change, negative = inhibition, most hits filed as inhibitors;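 note: plate controls were no compound for no effect and no enzyme for full effect; nearly all actives have a fitted effect of over 20% in size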
# Target sequence (P00811 whole entry, looked up): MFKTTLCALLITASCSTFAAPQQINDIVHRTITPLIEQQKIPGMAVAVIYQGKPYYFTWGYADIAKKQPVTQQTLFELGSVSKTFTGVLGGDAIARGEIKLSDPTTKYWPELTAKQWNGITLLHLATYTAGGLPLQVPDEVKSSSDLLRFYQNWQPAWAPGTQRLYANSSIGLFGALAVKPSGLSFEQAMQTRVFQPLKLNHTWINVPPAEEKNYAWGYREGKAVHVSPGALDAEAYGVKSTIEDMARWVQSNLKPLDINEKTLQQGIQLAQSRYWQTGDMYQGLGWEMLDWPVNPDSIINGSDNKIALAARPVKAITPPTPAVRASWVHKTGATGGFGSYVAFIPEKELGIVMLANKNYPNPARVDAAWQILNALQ
#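 AmpC (5.3 nM in the dispensed reagent) in 20 mM phosphate pH 7.0 with 0.01% (detergent screen) or 0.0001% Triton X-100 was preincubated with compounds for 15 min at room temperature. Nitrocefin was then added from an 800 uM solution, and hydrolysis was followed at 480 nm.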
# Pf growth 96h – inhibits malaria parasite growth, 96 h. Potency, µM (highest dose often 28.7 µM), inactives show at the highest dose activity change, negative = inhibition, hits mostly inhibitors. 320,000 tested, 6.9% active. AID 504834. P. falciparum luciferase reporter growth, 96 h
#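 Readout is luminescence from an integrated firefly luciferase in P. falciparum. Red cells, 2% hematocrit and 0.05% parasitemia final, were cultured with compound through two parasite generations (96 hours) at 37 C, 5% CO2.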
# AmpC inh detg – blocks E. coli AmpC beta-lactamase in detergent assay. P00811. AmpC hydrolysis of nitrocefin, absorbance 480 nm, 0.01% Triton. Potency, µM (top dose mostly 114 µM), for the others: at the highest dose activity change, negative = inhibition, most hits filed as inhibitors. 370,000 tested, 0.041% active. AID 485294;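 note: 0% = no-compound wells and -100% = no-enzyme wells; nearly all actives have a fitted effect of over 25% in size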
#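 AmpC (5.3 nM in the dispensed reagent) in 20 mM phosphate pH 7.0 with 0.01% (detergent screen) or 0.0001% Triton X-100 was preincubated with compounds for 15 min at room temperature. Nitrocefin was then added from an 800 uM solution, and hydrolysis was followed at 480 nm.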
# Starred values were filed as active, the others as inactive; ? = inconclusive; . = not tested or not shown; [ ] = dose if it differs, or a comment. Calls come from the whole dose curve; as a rule, active = well fitted curve in the direction sought with a large enough effect; inconclusive = small, poorly fitted or top-dose-only effect, or another doubt; inactive = no such curve, though single readings can be large; an effect the other way counts as inactive or inconclusive. Unless noted, % is set by controls: 0 for no effect and ±100 for the full control effect; potency is the fitted concentration of half-maximal effect.
SMILES,HCV inhibitor,AMA1-RON2 inh,Pf growth 48h,AmpC inh no detg,Pf growth 96h,AmpC inh detg
CC1(C)Cc2c(c(N3CCCC3)nc3sc(C(=O)Nc4ccccc4)c(N)c23)CO1,-15.7%,5.0%,14.7µM*,46.0%,13.1µM*,1.4%
Fc1ccccc1Cn1c2[n+](c3ccc(C(F)(F)F)cc31)CCCCC2,-15.1%,16.7%,?,-19.8%,2.33µM*,-10.6%
CCOc1ccc(-c2nc(C#N)c(NCc3ccc4c(c3)OCO4)o2)cc1,?,-11.7%,21.9%,-45.6%,8.28µM*,-9.5%
CN1/C(=C\C=N\O)C(C)(C)c2ccccc21,3.5%,-9.0%,15.6%,-20.4%,-9.0%,-2.7%
COc1cccc(-n2c(SCC(N)=O)nnc2-c2c[nH]c3ccccc23)c1,5.4%,18.3%,.,-20.9%,11.7µM*,-12.6%
CCN(CC)C(=O)CC(c1cc(OC)c(OC)c(OC)c1)c1c(OC)cc(OC)c2c(-c3ccccc3)cc(=O)oc12 (stereo unspecified),?,-24.8%,4.65µM*,209.7%,4.15µM*,-1.2%
Cc1ccc(C(=O)N/C(=C\c2ccc(-c3ccccc3[N+](=O)[O-])o2)C(=O)NCCN(C)C)cc1,-26.9%,36.5%,1.47µM*,107.7%,?,4.0%
Cc1ccc(NC(=O)CSc2nc(NS(=O)(=O)c3ccc(C)cc3)cc(=O)[nH]2)cc1,-24.7%,-4.2%,5.22µM*,-13.8%,.,?
O=C(Nc1cccc(S(=O)(=O)NC2=NCCCCC2)c1)c1cc(-c2ccco2)nc2ccccc12,?,1.5%,?,-42.4%,?,5.5%
Cc1ccc(NC2(c3nnnn3-c3c(C)cccc3C)CCCCC2)cc1,?,-23.9%,13.1µM*,-58.8%,?,-18.1%
O=c1[nH]c2c(s1)C(c1ccc(O)cc1)C1C3CCC(C3)C1S2 (stereo unspecified),12.1%,7.3%,-8.6%,44.7µM*,-2.8%,-13.7%
Cc1cc(C)nc(N2CCC(C(=O)N3CCN(c4cc(Cl)ccc4C)CC3)CC2)n1,12.6µM*,-7.3%,?,108.7%,.,-11.3%
O=C(c1ccco1)N1CCN(C(=O)C2CCN(S(=O)(=O)c3cnc[nH]3)CC2)CC1,31.6µM*,-10.1%,2.6%,-26.1%,19.6%,-1.2%
CC(C)Oc1ccc(C(=O)OCC(=O)NC2CCCCCC2)cc1,11.2µM*,-4.8%,?,-14.6%,-21.7%,?
CCOC(=O)c1scc(-c2ccc(C)cc2)c1S(=O)(=O)Nc1cccc(CC)c1,.,.,.,.,.,-2.7%
COC(=O)c1cc2c(ccn2-c2ccc(F)cc2)n1C(C)C,-29.6%,?,?,-20.2%,-22.4%,-4.1%
CS(=O)(=O)N(Cc1ccc(Cl)cc1)c1ccc(C(=O)N2CCN(c3ccccc3)CC2)cc1,5.5%,-16.1%,.,152.5%,?,3.0%
Cc1csc2c(SCC(=O)NNC(=O)C(Cl)Cl)ncnc12,-0.7%,95.5%,3.29µM*,-14.8%,?,4.3%
COc1ccc(NC(=O)CSc2nc3c(sc4ccccc43)c(=O)n2CCCN2CCCC2)cc1,2.51µM*,26.0%,13.1µM*,114.7%,?,3.8%
COc1cccc(-c2nc(NC(C)C)c3ccccc3n2)c1O,?,-21.4%,?,-10.9%,?,-7.1%
NCCCC[C@H]1CNC(=O)C(=O)N1CCC12CC3CC(CC(C3)C1)C2,20.9%,5.7%,11.7µM*,5.4%,7.38µM*,2.5%
O=C(c1cc(F)ccc1F)C1CCCN(Cc2cccn2-c2ccccn2)C1 (stereo unspecified),6.0%,1.8%,?,6.1%,?,-9.5%
CC(=O)NC(c1ccc(C(C)C)cc1)c1ccc2cccnc2c1O (stereo unspecified),8.91µM*,58.5%,7.38µM*,75.7%,228.2%,-9.3%
CCOc1ccc(CNC(=O)CCCn2nc(CC)n3c(cc4occc43)c2=O)cc1,?,-4.5%,-15.1%,58.2%,55.7%,-4.2%
COc1ccc(/C(C#N)=C/c2c(-c3ccc(Cl)cc3)nc3c(C)cccn23)cc1,8.6%,10.5%,?,-9.0%,?,-2.3%
SMILES,HCV inhibitor,AMA1-RON2 inh,Pf growth 48h,AmpC inh no detg,Pf growth 96h,AmpC inh detg
COC(=O)c1cc2c(ccn2-c2ccc(F)cc2)n1Cc1cccc(OC)c1,?,-11.2%,?,-14.1%,?,-15.9%
O=C(Nc1ccc(NC(=O)c2ccco2)c(Cl)c1)c1ccccc1,-29.9%,-4.8%,25.9%,-27.5%,50.4%,1.9%
COc1ccccc1N1CCN(c2c(CN3CCCC3)c(=O)oc3ccccc23)CC1,.,.,.,.,.,17.0%
CCCCCOc1ccc(/C=c2\sc3ncnn3c2=O)cc1,.,.,27.2%,-10.1%,-10.1%,-0.4%
O=C(CN1C(=O)c2ccccc2S1(=O)=O)c1ccccc1,-3.7%,10.3%,88.9%,-21.0%,.,?
O=C(CN(c1ccc(F)cc1)S(=O)(=O)c1ccc2c(c1)OCCO2)NCc1ccccn1,1.2%,32.2%,-15.0%,0.0%,.,-11.1%
O=C(C[n+]1cccc2ccccc21)c1ccc([N+](=O)[O-])cc1,11.2µM*,8.4%,?,-11.8%[11.4 µM],?,-12.1%
Nc1ncnc(Sc2ccccc2)c1[N+](=O)[O-],?,-1.2%,14.7µM*,-15.6%,9.28µM*,2.0%
CC(C)Cn1c(-c2ccc(C#N)cc2)nc2c1c(=O)[nH]c(=O)n2CC(C)C,4.1%,0.0%,.,6.5%,10.4µM*,1.6%
Cc1cc2nn(-c3ccc(F)cc3)nc2cc1NC(=O)c1cc(Cl)ccc1Cl,.,.,.,.,.,-5.4%
CCn1c(C(=O)N2CCCC(C(=O)N3CCN(c4cc(C)ccc4C)CC3)C2)cc2sccc21 (stereo unspecified),.,.,.,.,.,-1.5%
CCOC(=O)Cn1c(=NC(=O)c2ccc([N+](=O)[O-])s2)sc2ccccc21,6.5%,-11.0%[2.32 µM],9.28µM*,-19.4%,3.7µM*,-16.5%
Cc1ccc(-n2cc(CNCCCn3ccnc3C)c(-c3ccc(F)cc3)n2)cc1,?,-14.6%,2.33µM*,144.2%,22.7%,-1.2%
O=C(Nc1cccnc1)c1cc(-c2ccc(Br)cc2)nc2ccccc12,3.16µM*,-6.5%,?,-10.0%,-7.7%,-11.4%
COc1ccc(S(=O)(=O)NCC(c2ccc(N(C)C)cc2)N2CCCC2)cc1F (stereo unspecified),.,.,.,.,.,18.5%
O=c1[nH]c(=O)c2[nH]c(=O)[nH]c2[nH]1,.,.,-9.9%,.,-8.8%,.
Cc1nnc(SCC(=O)NNC(=O)C(C)C)[nH]c1=O,0.2%,7.8%[2.32 µM],18.0%,-9.9%,11.7µM*,-13.8%
CCCCn1nc(NC(=O)CCC)c2cc3cc(OC)ccc3nc21,-1.1%,52.9%,?,1.3%,0.0%,-8.2%

# Assay outcomes from PubChem.
